# Screening results from PubChem.
# Shown are actives, neighbours in structure and some others; about 1.8% of the full set was active somewhere.
# LYPLA2 inh: counter-screen for PME1 inhibitors: inhibitors of human LYPLA2 | recombinant LYPLA2, FP-Rh probe fluorescence polarization | inhibition, % at 5.9 µM | 0.38% of 320,000 active | AID 2177;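 active means inhibition above the screen-wide mean plus 3 SD, limit set per campaign, cut at about 26% in these data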
# GSTO1 inh: blocks human GSTO1 in RBBP9 counter-screen. AID 1974. 1.1% of 300,000 active. recombinant GSTO1, activity-based probe fluorescence polarization. inhibition, % at 5.96 µM. P78417;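 active means inhibition above the campaign mean inhibition plus 3 SD, cut at about 35% in these data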
# LYPLA1 inh: counter-screen for PME1 inhibitors: inhibitors of human LYPLA1; O75608; recombinant LYPLA1, FP-Rh probe fluorescence polarization; 0.16% of 320,000 active; inhibition, % at 5.9 µM; AID 2174;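 active means inhibition above the mean of all tested compounds plus 3 SD, set per campaign, cut at about 14% in these data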;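 further: inhibitors block serine hydrolase probe labeling of LYPLA1 so polarization falls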
# Fam108B inh: blocks mouse Fam108B hydrolase in RBBP9 counter-screen | 0.33% of 300,000 active | AID 1947 | inhibition, % at 9.51 µM | recombinant Fam108B, FP-Rh probe fluorescence polarization;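 active means inhibition above the screen mean inhibition plus 3 SD, computed separately per campaign, cut at about 18% in these data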;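 further: inhibitors lower polarization as less probe binds the enzyme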
# PAD4 FP inh: PAD4 (human) enzyme inhibition; Q9UM07; recombinant PAD4, RCA probe fluorescence polarization; inhibition, % at 6.36 µM; 0.41% of 330,000 active; AID 485272;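 active means percent inhibition above a cutoff equal to the mean of all tested compounds plus 3 SD, cut at about 15% in these data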
# Target sequence (Q9UM07 whole entry, looked up): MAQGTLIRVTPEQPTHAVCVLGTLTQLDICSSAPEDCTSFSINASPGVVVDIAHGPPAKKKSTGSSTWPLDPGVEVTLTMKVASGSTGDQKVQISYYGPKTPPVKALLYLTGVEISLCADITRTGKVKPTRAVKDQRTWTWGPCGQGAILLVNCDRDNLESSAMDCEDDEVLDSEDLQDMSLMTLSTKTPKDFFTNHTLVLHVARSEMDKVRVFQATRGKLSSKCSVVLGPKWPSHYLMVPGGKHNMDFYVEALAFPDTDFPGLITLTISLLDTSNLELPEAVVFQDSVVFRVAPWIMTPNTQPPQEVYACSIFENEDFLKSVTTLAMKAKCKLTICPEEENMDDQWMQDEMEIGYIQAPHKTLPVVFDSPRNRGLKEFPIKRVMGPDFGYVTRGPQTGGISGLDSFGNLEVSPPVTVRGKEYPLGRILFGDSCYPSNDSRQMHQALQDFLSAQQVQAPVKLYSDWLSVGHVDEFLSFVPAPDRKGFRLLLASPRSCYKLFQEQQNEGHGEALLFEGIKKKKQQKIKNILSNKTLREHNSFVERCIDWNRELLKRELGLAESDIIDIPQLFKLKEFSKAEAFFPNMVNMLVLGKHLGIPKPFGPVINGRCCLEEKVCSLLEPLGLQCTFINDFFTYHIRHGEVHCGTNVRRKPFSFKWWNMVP
# PME-1 inh: PME-1 (human) inhibition; Q9Y570; recombinant PME-1, FP-Rh probe fluorescence polarization; inhibition, % at 5.9 µM; 0.53% of 320,000 active; AID 2130;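 active means inhibition above the campaign mean of all compounds plus 3 SD, cut at about 26% in these data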;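 further: competitive labeling of PME-1 active site by serine hydrolase directed probe; inhibitors block probe labeling so polarization falls and inhibition rises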
# Fam108b confirm: confirmation of mouse Fam108b serine hydrolase inhibitors. shares compounds with Fam108B inh. recombinant Fam108b, FP-Rh probe fluorescence polarization. inhibition, % at 9.51 µM. 44% of 930 active;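 active means inhibition above a limit from the primary screen, the mean over all compounds plus 3 SD, cut at about 19% in these data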;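 further: inhibitors free the probe so polarization falls as inhibition rises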
# Fam108b ABPP HTS: inhibits mouse Fam108b in gel-based ABPP | recombinant Fam108b, fluorophosphonate probe | inhibition, % at 20 µM | 44% of 260 active | shares compounds with Fam108B inh; in the data active means inhibition above about 40%
# GSTO1 inh conf: GSTO1 (human) inhibition, confirmation; inhibition, % at 5.96 µM; 54% of 2,400 active; recombinant GSTO1, probe fluorescence polarization; AID 2176; shares compounds with GSTO1 inh;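 active means inhibition above the primary screen's cutoff, its mean inhibition plus 3 SD, cut at about 35% in these data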;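 further: loss of polarization as inhibitors block binding of rhodamine sulfonate ester activity probe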
# LYPLA1 conf: LYPLA1 (human) inhibition, confirmation counter-screen; AID 2233; inhibition, % at 5.9 µM; 69% of 480 active; shares compounds with LYPLA1 inh; recombinant LYPLA1, FP-Rh probe fluorescence polarization;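 active means mean inhibition across replicates above the hit cutoff set in the primary screen, cut at about 15% in these data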;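 further: loss of FP-Rh probe labeling of LYPLA1 seen as lower polarization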
# LYPLA2 confirm: LYPLA2 (human) inhibition, confirmation counter-screen | shares compounds with LYPLA2 inh | recombinant LYPLA2, FP-Rh probe fluorescence polarization | inhibition, % at 5.9 µM | 72% of 1,100 active | AID 2232;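 active means mean inhibition across replicates above the hit cutoff set in the primary screen, cut at about 26% in these data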;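 further: blocked labeling of the enzyme by serine hydrolase FP-Rh probe lowers polarization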
# PAD4 confirm: confirmation of human PAD4 inhibitors. shares compounds with PAD4 FP inh. recombinant PAD4, RCA probe fluorescence polarization. inhibition, % at 6.36 µM. 28% of 1,200 active;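 active means mean inhibition across replicates above the hit cutoff set by the earlier primary screen, cut at about 15% in these data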;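 further: inhibitors block active-site labeling by the probe so polarization falls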
# A number is an active result; . = inactive; / = not tested or not shown; + = active, no number.
SMILES,LYPLA2 inh,GSTO1 inh,LYPLA1 inh,Fam108B inh,PAD4 FP inh,PME-1 inh,Fam108b confirm,GSTO1 inh conf,LYPLA1 conf,LYPLA2 confirm,PAD4 confirm,others
CCn1c(CSc2nnc(-c3cccnc3)n2-c2ccccc2C)nc2cc(C(=O)O)ccc21,80,69,77,69,53,76,90,59,72,72,/,Fam108b ABPP HTS=.
COc1cccc2c1C(=O)c1c(O)c3c(c(O)c1C2=O)C[C@](O)(C(C)=O)C[C@H]3O[C@@H]1C[C@@H](N)[C@@H](O)[C@@H](C)O1,50,48,64,43,73,51,42,40,64,41,/,
Cn1c(=O)c(NCCc2ccccc2)c2c3c(cccc31)C(=O)c1ccccc1-2,174,156,148,156,151,191,178,118,130,170,/,Fam108b ABPP HTS=.
CC(C)N=c1cc2n(-c3ccc(Cl)cc3)c3ccccc3nc-2cc1Nc1ccc(Cl)cc1,43,.,31,39,20,32,.,/,15,.,28,
CC(Sc1nnc(Cc2ccccc2)o1)C(=O)NC1(C#N)CCCCC1 (centres undefined),/,/,/,/,.,/,/,/,/,/,/,
Cc1ccccc1NNC(=O)C(=O)NNc1ccccc1C,.,.,.,.,.,.,/,/,/,/,/,
CCOC(=O)C1=C(C)N=c2sc(=Cc3ccc(O)c([N+](=O)[O-])c3)c(=O)n2C1c1ccccc1OC (centres undefined),/,/,/,/,/,/,/,/,/,/,/,Fam108b ABPP HTS=.
COc1cc(OC)c(NC(=S)Nc2cccc(C(C)=O)c2)cc1Cl,.,.,.,.,.,.,/,/,/,/,/,
CC1CCN(S(=O)(=O)c2ccc3c(c2)N(CC(=O)N(C)Cc2ccco2)C(=O)CO3)CC1,.,.,.,.,.,.,/,/,/,/,/,
CSc1nsc(/C=C/Nc2ccc(O)cc2C)c1C#N,30,69,22,21,29,51,.,/,.,.,.,
CCOc1ccc2nc3cc(NCc4ccc(OC)cc4)ccc3c(N)c2c1,37,50,19,24,.,.,.,.,.,.,/,
COc1ccc2nc(NC(=O)c3ccccc3O)sc2c1,.,.,.,.,.,.,/,/,/,/,/,
C#CCn1c(CCNC(=O)c2ccco2)nc2ccccc21,.,.,.,.,.,.,/,/,/,/,/,
O=C1C=C(N2CCCCC2)c2ccccc2C1=O,27,91,40,69,65,40,82,88,37,32,61,Fam108b ABPP HTS=.
CCOc1ccc(NC(=S)Nc2ccc3nsnc3c2)cc1,90,87,66,80,76,52,25,81,.,34,/,
Cc1ccc(C(=O)N2CCN(c3ccc(NC(=O)Cc4ccccc4)cc3)CC2)cc1,.,.,.,.,.,.,/,/,/,/,/,
CCCCn1c(NS(=O)(=O)c2ccccc2)c(S(=O)(=O)c2ccc(C)cc2)c2nc3ccccc3nc21,56,92,64,54,66,28,.,83,82,91,.,
O=C(O)CCNc1ccc(NCCC(=O)O)c2c1C(=O)c1ccccc1C2=O,.,.,.,36,22,27,26,/,/,/,.,
Cc1c(C(=O)Nc2c3c(nn2C(C)(C)C)CS(=O)(=O)C3)cccc1[N+](=O)[O-],.,.,.,.,.,.,/,/,/,/,/,
O=C(O)CC1(CC(=O)N2CCC(C(=O)O)CC2)CCCC1,.,.,.,.,.,.,/,/,/,/,/,
CCOC(=O)C1CCCN(C(=O)C2c3ccccc3Oc3ccccc32)C1 (centres undefined),59,46,56,41,94,66,.,.,.,.,.,
O=[N+]([O-])c1ccc(O)c(C=NNC(=S)Nc2ccc(Cl)cc2Cl)c1,/,/,/,/,/,/,/,/,/,/,/,Fam108b ABPP HTS=.
O=C1c2ccccc2-c2onc3ccc(NCc4ccco4)c1c23,118,100,98,107,89,120,135,53,100,121,/,Fam108b ABPP HTS=.
CCCOc1ccccc1/C=C(\C#N)C(=O)Nc1cccc(C)n1,.,.,.,.,.,.,/,/,/,/,/,
COC(=O)c1cc(C)nc2c1C(=O)C(=O)C=C2N1CCOCC1,79,99,72,71,72,36,82,95,91,93,67,Fam108b ABPP HTS=.
SMILES,LYPLA2 inh,GSTO1 inh,LYPLA1 inh,Fam108B inh,PAD4 FP inh,PME-1 inh,Fam108b confirm,GSTO1 inh conf,LYPLA1 conf,LYPLA2 confirm,PAD4 confirm,others
CCc1ccc(S(=O)(=O)/N=C2\C=C(Nc3ccc(O)cc3)C(=O)c3ccccc32)cc1,.,87,.,20,52,40,.,87,/,/,50,
COc1ccc(C(=O)OCC(=O)c2ccc(CNC(C)=O)s2)cc1,.,/,.,/,.,.,/,/,/,/,/,
Cn1c(=O)cc2c3c(c(N4CCCCC4)ccc31)C(=O)c1ccccc1-2,38,39,28,24,70,40,19,.,20,28,37,
Cc1cc(C)c(S(=O)(=O)/N=C2\C=C(Nc3ccc(C(=O)O)cc3)C(=O)c3ccccc32)c(C)c1,.,85,.,40,53,.,59,89,/,/,40,Fam108b ABPP HTS=.
COc1ccc(NC(=S)Nc2ccc3nsnc3c2)cc1,86,86,61,29,68,36,40,80,.,.,.,Fam108b ABPP HTS=55
COc1cccc(NC(=O)CN2CCN(C(=O)c3ccco3)CC2)c1,.,.,.,.,.,.,/,/,/,/,/,
O=C(Cc1ccccc1)NCC(=O)OCC(=O)c1ccc(Cl)cc1,.,.,.,.,.,.,/,/,/,/,/,
CCNc1ccccc1CP(=O)(c1ccccc1)c1ccccc1O (centres undefined),64,87,51,25,.,70,.,.,.,.,/,
O=C(CN1CCOCC1)N/N=C/c1ccco1,.,.,.,.,.,.,/,/,/,/,/,
COc1ccc(Cc2nnc(NS(=O)(=O)c3ccc(Cl)cc3)s2)cc1OC,.,.,.,.,.,.,/,/,/,/,/,
O=[N+]([O-])c1ccc(O)c(/C=N/Nc2ccccc2Cl)c1,.,.,.,.,.,.,/,/,/,/,/,
CC(=O)Oc1ccc2c(c1)Oc1cc(OC(C)=O)ccc1C21OC(=O)c2ccccc21,119,72,106,107,99,121,145,84,98,121,128,Fam108b ABPP HTS=.
NS(=O)(=O)c1ccc(NC2=CC(=O)C(=O)c3ccccc32)cc1,.,84,.,20,28,.,32,88,/,/,62,Fam108b ABPP HTS=.
O=S(=O)(O)c1cc(O)ccc1O,.,.,.,.,.,.,/,/,/,/,/,
COc1ccc(OC)c(-c2c3cc(O)c(=O)cc-3oc3cc(O)c(O)cc23)c1,77,50,85,73,55,59,110,73,.,.,+,
